Source: PubChem BioAssay (NCI)
Compounds without any hit were thinned out: in the full panel of roughly 83,000, 20% have a hit.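 Values shown are percent growth following 48 h exposure of cells in 96-well plates to a single concentration of compound; below 10 was considered active.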 Unmarked numbers belong to inactive results. Calls of active or inactive are those of the source.

Key:
Experiment in all cases: NCI-60 one-dose screen, 48 h (100 = growth as untreated, 0 = no growth, -100 = all killed)
Settings in all cases: 10 µM unless noted
[1] = tested on: SR leukemia
[2] = tested on: OVCAR-8 ovarian
[3] = tested on: OVCAR-5 ovarian
[4] = tested on: OVCAR-4 ovarian
[5] = tested on: SK-OV-3 ovarian
[6] = tested on: IGROV1 ovarian
[7] = tested on: OVCAR-3 ovarian
[8] = tested on: HS 578T breast
[9] = tested on: NCI/ADR-RES ovarian
[10] = tested on: T-47D breast
[11] = tested on: BT-549 breast
[12] = tested on: MDA-MB-435 melanoma
[13] = tested on: SW-620 colon
[14] = tested on: MCF7 breast
[15] = tested on: HCT-116 colon
[16] = tested on: HCC-2998 colon
[17] = tested on: KM12 colon

| SMILES | growth [1] | growth [2] | growth [3] | growth [4] | growth [5] | growth [6] | growth [7] | growth [8] | growth [9] | growth [10] | growth [11] | growth [12] | growth [13] | growth [14] | growth [15] | growth [16] | growth [17] |
| --- | --- | --- | --- | --- | --- | --- | --- | --- | --- | --- | --- | --- | --- | --- | --- | --- | --- |
| O=C(Cc1ccc2c(c1)OCCO2)Nc1nc2ccc(F)cc2s1 | 103% | 94.7% | 90.3% | 96.4% | 105% | 48.3% | 104% | 106% | 99% | 93.6% | 89.6% | 104% | 104% | 92.2% | 101% | 122% |  |
| Nc1nn(C(=O)Nc2ccc(Cc3ccccc3)cc2)c2ccc(Cl)cc12 | 71.7% | 72.5% | 55.7% | 54.3% | 91% | 76.2% | 76.7% | 92.1% | 67% | 41.4% | 55.9% | 53.3% | 81.8% | 20.7% | 42.5% | 2.27% (active) | 66.2% |
| O=c1c2cc(C(F)(F)F)ccc2sc2c(NCCCNCCO)nc3ccccc3c12 | -39.4% (active) | -3.45% (active) | 64.8% | -41.6% (active) | 74.9% | 15% | -73.8% (active) | -9.58% (active) | 1.68% (active) | -6.02% (active) | 86.1% | -73% (active) | -75.9% (active) | -59.7% (active) | -72.8% (active) | -89.8% (active) | -67.8% (active) |
| CCN(CC)CCNc1nc2ccccc2c2c(=O)c3cc(Cl)ccc3sc12 | -2.52% (active) | 64.4% | 81.6% | 46.5% | 54% | 56.1% | 51.3% | 67.6% | 27.1% | 60.4% | 94% | 15.6% | 17.2% | 52.3% | 20.5% | 14.2% | 26.5% |
| O=C(Nc1c2ccccc2nc2ccccc12)c1ccccc1CN1C(=O)c2ccccc2C1=O | 30.5% | 31.3% | 40.1% | 44.8% | 35.6% | 21.4% | 34.1% | 21% | 29.3% | 33.4% | 76.2% | 30.3% | 15.5% | 10.3% | 16.1% | 41.4% | 26% |
| Oc1c(I)cc(I)cc1CNCCCN(Cc1ccccn1)Cc1ccccn1 | 4.38% (active) | -11.2% (active) | -44.9% (active) | -94.3% (active) | -73% (active) | -79.5% (active) | -69.9% (active) | -21.7% (active) | -17.1% (active) | -57% (active) | -73.2% (active) | -90.7% (active) | -61.9% (active) | -56.3% (active) | -87% (active) | -82.5% (active) | -85.1% (active) |
| COc1cccc2c(=O)c3c(sc12)c(N1CCNCC1)nc1ccccc13 | -33.9% (active) | 53.2% | 94.9% | -41.4% (active) | 83% | 63.3% | -43.8% (active) | 89.5% | 73.2% | 85.5% | 97.6% | 54.7% | -39.2% (active) | 53.2% | -52.4% (active) | 11.1% | 46.3% |
| Cc1ccc(-c2nc(N3CCN(C(=O)Nc4ccc(Cl)c(C(F)(F)F)c4)CC3)c3ccccc3n2)cc1 | 75% | 73.6% | 86.9% | 77.8% | 81.7% | 78.2% | 74.8% | 82.2% | 69.1% | 70.3% | 93.6% | 79.7% | 84.8% | 62% | 67.5% | 85.3% | 82.9% |
| O=C(Nc1nc2ccc(F)cc2s1)c1cccnc1Nc1ccc(Cl)cc1Cl | 32.8% | 19.5% | 64.3% | -31.3% (active) | 44% | 30.5% | -3.55% (active) | 20.9% | 1.58% (active) | 0.802% (active) | -9.44% (active) | 26.3% | 20.2% | 13% | 11% | 8.35% (active) | 9.49% (active) |
| Cc1cccc(NCc2cn(-c3ccc(C(=O)O)cc3)nc2-c2ccc(C(=O)O)cc2)n1 | 111% | 110% | 95.2% | 105% | 110% | 105% | 106% | 96.9% | 108% | 100% | 104% | 101% | 99.9% | 97.4% | 107% | 112% | 102% |
| C/C(=N/NC(N)=S)c1sc(Nc2cccc(Cl)c2)nc1C | 90.1% | 97.5% | 86.8% | 63.6% | 116% | 86% | 76.8% | 88.2% | 86.7% | 30.9% | 84.1% | 84.5% | 81.8% | 76.1% | 74.4% | 107% | 87.8% |
| C/C=C(\C)C(=O)N[C@H]1[C@@H](OC(C)=O)C[C@]2(C)C3CC[C@@]4(C)C(CC[C@@H]4C(C)N(C)C)C3CCC2[C@H]1O (stereo partly drawn) | 51% | 78.6% | 96.7% | 15.3% | 93.6% | 66.4% | 74.9% | 88.6% | 67.9% | 60.6% | 63.4% | 1.82% (active) | 63.9% | 61.9% | 30.7% | 69.2% | 45.6% |
